Reference: PubChem BioAssay (NCI)
This is part of a sample that, as a whole, favours compounds with a hit. Of some 83,000 tested, about 20% had one in any assay.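 The test compound was applied at a single concentration to cells in 96-well plates for 48 hours, and percent growth was recorded.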 Values without a mark were called inactive. Active and inactive are the calls of the source. Rule for the calls: active = growth percent below 10; inactive = the rest.

Columns and labels:
Assay in all cases: NCI-60 one-dose screen, 48 h (100 = growth as untreated, 0 = no growth, -100 = all killed)
Details in all cases: 10 µM unless noted
[1] = test system: NCI-H23 lung
[2] = test system: NCI-H226 lung
[3] = test system: NCI-H322M lung
[4] = test system: HOP-62 NSCLC
[5] = test system: NCI-H460 lung
[6] = test system: HOP-92 NSCLC
[7] = test system: NCI-H522 lung
[8] = test system: A549/ATCC NSCLC
[9] = test system: 786-0 renal
[10] = test system: COLO 205 colon

SMILES | growth [1] | growth [2] [%] | growth [3] [%] | growth [4] | growth [5] | growth [6] | growth [7] | growth [8] | growth [9] | growth [10]
Cc1[nH]c(C(=O)Nc2ccc(C(N)=O)cc2N2CCOC(C)C2)c(Cl)c1Cl (stereo not given) | 96.2% | 89.9 | 95.1 | 98.4% | 102% | 107% | 95.1% | 99.6% | 92.9% | 124%
O=[N+]([O-])c1ccc(NC(=S)NNC(=S)Nc2ccc(F)cc2)cc1 | 89.6% | 94.2 | 76.9 | 97% | 90.9% | 72.9% | 70.1% | 88.2% | 97.3% | 115%
CC1=C(C)C(=O)C(Nc2ccc(C)c(C)c2)=C(Br)C1=O | 76.9% | 89.6 | 102 | 104% | 99.6% | 3.51% (active) | 97.2% | 103% | 105% | 116%
COc1ccc(-c2c(C(N)=O)c(N)n(Cc3nc4ccccc4[nH]3)c(=O)c2C#N)c(OC)c1 | 93.1% | 94.5 | 97.3 | 94.9% | 105% | 101% | 95.2% | 102% | 103% | 117%
COc1cccc(N2CCN(C3=C(Cl)C(=O)c4ncccc4C3=O)CC2)c1 | 60.3% | 94.7 | 95.4 | 83.5% | 63% | 135% | 42.6% | 97.2% | 114% | 91.9%
CC(C)(C)OC(=O)NCc1ccc(CNc2c([N+](=O)[O-])cnc3ccccc23)cc1 | 46.2% | 55.2 | 91.6 | 58.5% | 70.1% | 32.1% | 62.4% | 72.2% | 73.8% | 80.1%
CC(=O)C1=C(C)NC(NNc2ccccc2)=NC1c1ccc([N+](=O)[O-])cc1 (stereo not given) | 95.3% | 96.7 | 84.6 | 113% | 99.9% | 99.7% | 76.9% | 88.1% | 97.8% | 106%
NCCNC(=O)c1cccc(COc2ccccc2NC(=O)c2cc(Cl)c(Cl)[nH]2)c1 | 98.1% | 96.4 | 102 | 104% | 104% | 107% | 104% | 98.6% | 90.3% | 113%
O=C(CCCCCC/C=C\c1csc(Br)n1)NO | 95.2% | 96.8 | 100 | 88.9% | 85.8% | 102% | 65.6% | 91.9% | 104% | 95%
O=C(CCCCCCNC(=O)c1csc(Br)n1)NO | 47.7% | 79 | 61.6 | 48.2% | 34.9% | 5.32% (active) | 15.7% | 34.8% | 72.4% | 20.9%
CCOC(=O)c1ccc(NC2=CC(=O)C(C)=C(C)C2=O)cc1 | 51% | 95.6 | 104 | 70.5% | 98.4% | 113% | 87.5% | 117% | 106% | 115%
Fc1ccc(-c2cn3c(-c4c[nH]c5ccc(Br)cc45)csc3n2)cc1 | 30.4% | 59.8 | 81.4 | 34.8% | 52.9% | 22.2% | 85.1% | 78.6% | 97.2% | 76.9%
N#C/C(=C\c1ccc(-c2ccc(Cl)cc2)o1)C(=O)Nc1ncc(Cc2ccc(Br)cc2)s1 | -30.6% (active) | 40.3 | 19.1 | 5.97% (active) | -78.1% (active) | 8.49% (active) | 4.79% (active) | -53% (active) | 23.4% | 41.1%
CCCCCCN1C=C/C(=C\C(=O)n2ccc3ccccc32)c2ccccc21 | 9.61% (active) | 52.9 | 93.5 | 89.6% | 87.7% | 82.6% | 57.7% | 84.3% | 86.6% | 87.3%
COc1ccc([C@H]2C(=O)N(c3cc(OC)c(OC)c(OC)c3)[C@@H]2c2ccc(OC)c(O)c2)cc1 | 24.4% | 41.8 | 43.3 | 26.7% | 4.38% (active) | 6.76% (active) | -49.2% (active) | 21.6% | 6.39% (active) | -76.1% (active)
N#C/C(=C\c1ccc(-c2ccc(Cl)c(Cl)c2)o1)C(=O)Nc1ncc(Cc2ccc(Cl)cc2)s1 | 38.2% | 73.6 | 33 | 72.1% | -42.4% (active) | 81.5% | 47.1% | 11.6% | 11.4% | 55.8%
C#C[C@]1(O)CC[C@H]2[C@@H]3CC=C4c5sc(N(C)c6ccccc6)nc5CC[C@]4(C)[C@H]3CC[C@@]21C | 86.6% | 96.4 | 103 | 101% | 61.9% | 139% | 87.2% | 69% | 57.1% | 66.8%
CN1CCN(c2ccc(Nc3nc(NCCNC(=O)c4ccc(F)cc4)c4sccc4n3)cc2)CC1 | 74.2% | 91.1 | 81.7 | 99.4% | 84.5% | 50.1% | 68.1% | 77.9% | 52.3% | 44.3%
COc1ccc(/C=N/NC(=O)c2c(N)nn(C)c2Nc2ccccc2)cc1 | 66.9% | 51.6 | 90 | 38.8% | 14.6% | 46.8% | 19.3% | 57.1% | 58% | 35.8%
CCOP(=O)(OCC)OC[C@]12CCC(C)(C)C[C@H]1C1=CC[C@@H]3[C@@]4(C)CC[C@H](OP(=O)(OCC)OCC)C(C)(C)[C@@H]4CC[C@@]3(C)[C@]1(C)CC2 | 53.9% | 66.1 | 83.7 | 82.9% | 51.3% | 27.9% | 51.5% | 44.3% | 66.3% | 66.6%
COc1ccc2c(c1)c(-c1nnc(N)nc1-c1c[nH]c3ccc(F)cc13)cn2C | 44.6% | 57.8 | 87 | 54.7% | 15.1% | 68.7% | 27.2% | 50.7% | 46% | 41.4%
Cc1ccc(OCc2occc2C(=O)N2CCOCC2)cc1 | 101% | 96.9 | 106 | -95.9% (active) | 107% | 103% | 100% | 109% | 98.7% | 117%
Fc1ccc2nc(-c3cnn4cccnc34)sc2c1 | 93.3% | 83.1 | 67.5 | 85.1% | 88.2% | 78.9% | 93.5% | 81% | 101% | 102%
O=C(/C=C/c1cccc(F)c1)c1cccc(OCCCCOc2cccc(C(=O)/C=C/c3cccc(F)c3)c2)c1 | 102% | 103 | 102 | 114% | 100% | 139% | 93.4% | 104% | 106% | 117%
COc1ccc(C2CC(c3cccc(OCCCCOc4cccc(C5=NN(C(C)=O)C(c6ccc(OC)cc6)C5)c4)c3)=NN2C(C)=O)cc1 (stereo not given) | 57% | 62.3 | 91 | 71.3% | 66.6% | 68.7% | 53.2% | 68.2% | 86.3% | 82.8%
CCOC(=O)C1=C(C)NC(C)=C(C(=O)OCc2ccccc2)C1c1cccc(C#N)c1 (stereo not given) | 62.5% | 58.4 | 69 | 45.6% | 22.1% | 50.5% | 9.38% (active) | 34.1% | 36.2% | 34.5%
